Assay results reported in PubChem BioAssay (NCATS).
Where “and” joins values, the source holds several entries; their conditions need not be identical. Equal values may be shown once. Records with an inconclusive call do not appear. Calls of active or inactive are those of the source. Calls follow the shape of the dose curve; as a rule, active = well fitted curve in the direction sought with a large enough effect; inconclusive = small, poorly fitted or top-dose-only effect, or another doubt; inactive = no such curve, though single readings can be large; an effect the other way counts as inactive or inconclusive.

How the values were obtained:
C33A = assay: Primary qHTS to identify gynecologic anti-cancer compounds using libraries of approved drugs and bioactive compounds (AID 1345084); conditions: Gynecologic cancer cell panel viability, ATPlite luminescence, 48 h; series mostly up to 57.5 µM; also: nearly all actives have a fitted effect of over 55% in size; also: potency is read from the fitted curve at half-maximal effect
Summary of the method: (§1)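 ATP-based viability (ATPlite), 1,000 cells/well, 16 h pre-incubation, 48 h compound at 37 C, 5% CO2, 15 min RT before read.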

CASKI = assay: as above; conditions: Gynecologic cancer cell panel viability, ATPlite luminescence, 48 h; series mostly up to 57.5 µM
Summary of the method: as §1

Es-2 = assay: as above; conditions: Gynecologic cancer cell panel viability, ATPlite luminescence, 48 h; series mostly up to 57.5 µM
Summary of the method: as §1

HeLa = assay: as above; conditions: Gynecologic cancer cell panel viability, ATPlite luminescence, 48 h; series mostly up to 57.5 µM
Summary of the method: as §1

Hek293T = assay: as above; conditions: Gynecologic cancer cell panel viability, ATPlite luminescence, 48 h, control line for the selectivity index; series mostly up to 57.5 µM
Summary of the method: as §1

JEG-3 = assay: as above; conditions: Gynecologic cancer cell panel viability, ATPlite luminescence, 48 h; series mostly up to 57.5 µM
Summary of the method: as §1

OV90 = assay: as above; conditions: Gynecologic cancer cell panel viability, ATPlite luminescence, 48 h; series mostly up to 57.5 µM
Summary of the method: as §1

PA-1 = assay: as above; conditions: Gynecologic cancer cell panel viability, ATPlite luminescence, 48 h; series mostly up to 57.5 µM
Summary of the method: as §1

SKOV3 = assay: as above; conditions: Gynecologic cancer cell panel viability, ATPlite luminescence, 48 h; series mostly up to 57.5 µM
Summary of the method: as §1

Tov-21-G = assay: as above; conditions: Gynecologic cancer cell panel viability, ATPlite luminescence, 48 h; series mostly up to 57.5 µM
Summary of the method: as §1

Tov112D = assay: as above; conditions: Gynecologic cancer cell panel viability, ATPlite luminescence, 48 h; series mostly up to 57.5 µM
Summary of the method: as §1

[1] = qHTS assay to identify inhibitors of the type 1 interferon - major histocompatibility complex class I in skeletal muscle: Counter screen cell viability and HiBit confirmation (AID 1347412); conditions: iHSKM muscle cells + IFN-b, HiBiT or CellTiter-Glo, 24 h; for activity change, negative = inhibition: at 45.9 µM (top of the series); also: potency is read from the fitted curve at half-maximal effect; as to all read-outs here: nearly all actives have a fitted effect of over 60% in size
Summary of the method: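 Human myoblast knock-in line, 4.0 ng/ml IFN-beta stimulation, 24 h compound treatment. Endpoints: HiBiT lytic luminescence (HLA-B level) and CellTiter Glo (ATP). Dosing 12 concentrations, 3-fold steps, 46 uM highest final.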

[2] = Drug repurposing screens with cells derived from glioblastoma tumor samples (AID 1345199); conditions: GBM patient neurospheres viability, ATP luminescence, 48 h; also: nearly all actives have a fitted effect of over 40% in size
Summary of the method: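 Primary testing used CD133+ neurospheres from four GBM patients, seven concentrations, 48 h exposure and ATP-based viability; confirmation added three slower-growing patient lines.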

CAOV3 = assay: Primary qHTS to identify gynecologic anti-cancer compounds using libraries of approved drugs and bioactive compounds (AID 1345084); conditions: Gynecologic cancer cell panel viability, ATPlite luminescence, 48 h; series mostly up to 57.5 µM; also: nearly all actives have a fitted effect of over 55% in size; also: potency is read from the fitted curve at half-maximal effect
Summary of the method: as §1

[3] = at 45.9 µM (top of the series), tumour line B
[4] = at 45.9 µM (top of the series), tumour line D
[5] = at 46 µM (top of the series), tumour line A
[6] = at 46.1 µM (top of the series), tumour line C
% is scaled to controls: 0 for no effect and ±100 for the full control effect.

CCNC(=O)Nc1ccc2ncc(Nc3ccc(C)cc3)nc2n1
inactive: Potency (C33A) | Potency (CASKI) | Potency (Es-2) | Potency (HeLa) | Potency (Hek293T) | Potency (JEG-3) | Potency (OV90) | Potency (PA-1) | Potency (SKOV3) | Potency (Tov-21-G) | Potency (Tov112D)

Cc1cc(CN2CCN(c3c(Br)cnc4nc(-c5ccc(N6CCN(C)CC6)cc5)[nH]c34)CC2)no1
inactive: Potency (C33A) | Potency (CASKI) | Potency (Es-2) | Potency (Hek293T) | Potency (JEG-3) | Potency (OV90) | Potency (SKOV3)
active: Potency (HeLa) 1.58 µM | Potency ([1]; HiBiT) 8.83 µM | Potency ([1]; Viability) 11.1 µM

COc1cc2c(NC3CCN(C(C)C)CC3)nc(C3CCCCC3)nc2cc1OCCCN1CCCC1
active: Potency (C33A) 28.2 µM | Potency (CASKI) 20 µM | Potency (JEG-3) 10 µM | Potency (OV90) 11.2 µM | Potency (PA-1) 31.6 µM | Potency (SKOV3) 12.6 µM | Potency (Tov112D) 22.4 µM

COc1c(N2C[C@@H]3CCCN[C@H]3C2)c(F)cc2c(=O)c(C(=O)O)cn(C3CC3)c12
inactive: activity, negative = cell killing [2, 3] 6.2% and 1.37% | activity, negative = cell killing [2, 4] -16.2% and 10% | activity, negative = cell killing [2, 5] -18.3% | activity, negative = cell killing [2, 6] 4.44% and 2.53%

CC(C)c1noc(N2CCC(COc3ccc(-c4ccc(S(C)(=O)=O)cc4)nc3)CC2)n1
inactive: Potency (C33A) | Potency (CASKI) | Potency (Es-2) | Potency (HeLa) | Potency (JEG-3) | Potency (OV90) | Potency (PA-1) | Potency (SKOV3) | Potency (Tov-21-G) | Potency (Tov112D)

O=C(O)CO.[NH2-].[NH2-].[Pt+2]
inactive: activity, negative = cell killing [2, 3] -16.9% | activity, negative = cell killing [2, 4] 26.7% | activity, negative = cell killing [2, 5] -24.8% | activity, negative = cell killing [2, 6] -11%

Nc1ccn([C@@H]2CS[C@H](CO)O2)c(=O)n1
inactive: activity, negative = cell killing [2, 3] -9.03% | activity, negative = cell killing [2, 4] -12.1% | activity, negative = cell killing [2, 5] -14.9% | activity, negative = cell killing [2, 6] 6.78%

COc1ccc(OC)c(-c2nnc3ccc(-c4ccc(OC)c(O[C@@H]5CCOC5)c4)nn23)c1
inactive: Potency (OV90)
active: Potency (HeLa) 22.4 µM

CC[C@@H]1C(=O)N(C)c2cnc(Nc3ccc(C(=O)NC4CCC(N5CCN(CC6CC6)CC5)CC4)cc3OC)nc2N1C(C)C (stereo partly drawn)
active: Potency (CAOV3) 12.6 µM | Potency (CASKI) 17.8 µM | Potency (Es-2) 3.98 µM | Potency (OV90) 15.8 µM and 12.6 µM | Potency (PA-1) 0.251 µM | Potency ([1]; HiBiT) 6.25 µM

OCc1ccc(-c2ccc(-c3ccc(CO)s3)o2)s1
inactive: Potency (C33A) | Potency (HeLa) | Potency (JEG-3) | Potency (Tov-21-G)
active: Potency (Hek293T) 1.41 µM | Potency (OV90) 3.16 µM | Potency (PA-1) 0.355 µM | Potency (SKOV3) 12.6 µM

C[C@@H]1COC(Nc2ccc3ncnc(Nc4ccc(OCc5nccs5)c(Cl)c4)c3c2)=N1
inactive: Potency (HeLa) | Potency (JEG-3) | activity change, negative = inhibition ([1]; Viability) -24%
active: Potency (SKOV3) 14.1 µM

Cc1cn(-c2cc(NC(=O)c3ccc(C)c(Nc4nccc(-c5cccnc5)n4)c3)cc(C(F)(F)F)c2)cn1
active: Potency (PA-1) 12.6 µM
inactive: Potency (C33A) | Potency (CAOV3) | Potency (CASKI) | Potency (Es-2) | Potency (HeLa) | Potency (Hek293T) | Potency (JEG-3) | Potency (OV90) | Potency (Tov-21-G) | Potency (Tov112D)

NC1(Cc2ccc(Cl)cc2)CCN(c2ncnc3[nH]ccc23)CC1
active: Potency (C33A) 10 µM | Potency (Hek293T) 10 µM
inactive: Potency (CAOV3) | Potency (CASKI) | Potency (Es-2) | Potency (HeLa) | Potency (PA-1) | Potency (Tov112D)

Fc1cc(-c2cccc3ncc(-c4cnn(C5CCNCC5)c4)nc23)cc(F)c1CN1CCOCC1
active: Potency (CAOV3) 31.6 µM | Potency (SKOV3) 12.6 µM | Potency (Tov-21-G) 11.2 µM | Potency ([1]; HiBiT) 19.8 µM
inactive: Potency (HeLa) | Potency (Hek293T)

Cc1ccc(NC(=O)C2(c3ccc4c(c3)OC(F)(F)O4)CC2)nc1-c1cccc(C(=O)O)c1
inactive: Potency (C33A) | Potency (CAOV3) | Potency (CASKI) | Potency (Es-2) | Potency (HeLa) | Potency (Hek293T) | Potency (JEG-3) | Potency (OV90) | Potency (PA-1) | Potency (SKOV3) | Potency (Tov-21-G) | Potency (Tov112D)

C=CC(=O)Nc1cc2c(Nc3ccc(F)c(Cl)c3)ncnc2cc1OCCCN1CCOCC1
inactive: Potency (Es-2) | Potency (HeLa) | Potency (Hek293T) | Potency (JEG-3) | Potency (OV90) | Potency (PA-1) | Potency (Tov112D) | activity change, negative = inhibition ([1]; Viability) -26.8%
active: Potency (CASKI) 8.91 µM | Potency (SKOV3) 3.16 µM | Potency ([1]; HiBiT) 15.7 µM
